The full data set covers some 8,800 targets. This sample favours those with a hit. About 0.5% of all pairs of compound and target were hits.
Experiments:
Test in all cases: log2 fold change, soluble protein after heating vs DMSO (PISA); higher = thermal stabilisation; K562 lysate, 10 uM; active = over 0.2 and 3.5 SD of the protein, either way, in both replicates (recomputed)
alvocidib = compound: CN1CC[C@H](c2c(O)cc(O)c3c(=O)cc(-c4ccccc4Cl)oc23)[C@H](O)C1 [alvocidib]
Method in brief: (§1)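 Log-two fold change in thermal stability relative to solvent controls is reported from duplicates. For each sample, crude K562 extract from dounce-homogenised pellets in PBS pH 7.4 with 1 mM MgCl2, at 1 mg/mL protein, was treated with 10 μM compound for 30 min. Aliquots heated for 3 min across 48°C-58°C were pooled, brought to 0.5% NP-40 at 4°C and cleared at 21,000xg for 90 min. The supernatant was quantified by TMTpro 16plex LC-MS/MS with channel sums equalised.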

Tubastatin A = compound: CN1CCc2c(c3ccccc3n2Cc2ccc(C(=O)NO)cc2)C1 [Tubastatin A]
Method in brief: as §1

[1] = compound: CNC(=O)C1=CC=CC=C1NC2=NC(=NC=C2Cl)NC3=C(C=C(C=C3)N4CCOCC4)OC
Method in brief: as §1

defactinib = compound: CNC(=O)c1ccc(Nc2ncc(C(F)(F)F)c(NCc3nccnc3N(C)S(C)(=O)=O)n2)cc1 [defactinib]
Method in brief: as §1

[2] = compound: CNc1nc(-c2ccc3c(N)n[nH]c3c2)cc(N2C[C@@H](C(=O)NC3CCCCC3)CC[C@H]2C)n1
Method in brief: as §1

encorafenib = compound: COC(=O)N[C@@H](C)CNc1nccc(-c2cn(C(C)C)nc2-c2cc(Cl)cc(NS(C)(=O)=O)c2F)n1 [encorafenib]
Method in brief: as §1

[3] = compound: COC(=O)[C@H](CCSC)NC(=O)C1=C(C=C(C=C1)NC[C@H](CS)N)C2=CC=CC=C2
Method in brief: as §1

alisertib = compound: COc1cc(Nc2ncc3c(n2)-c2ccc(Cl)cc2C(c2c(F)cccc2OC)=NC3)ccc1C(=O)O [alisertib]
Method in brief: as §1

[4] = compound: COc1cc2nc(-c3cc(F)ccc3O)nc(N[C@@H]3CNC[C@H]3C(C)(C)O)c2cc1OC
Method in brief: as §1

gefitinib = compound: COc1cc2ncnc(Nc3ccc(F)c(Cl)c3)c2cc1OCCCN1CCOCC1 [gefitinib]
Method in brief: as §1

Measured: log2 fold change

MAP11 (UniProt Q8WVR3)
UniProt Q8WVR3, sequence (Q8WVR3 whole entry, looked up): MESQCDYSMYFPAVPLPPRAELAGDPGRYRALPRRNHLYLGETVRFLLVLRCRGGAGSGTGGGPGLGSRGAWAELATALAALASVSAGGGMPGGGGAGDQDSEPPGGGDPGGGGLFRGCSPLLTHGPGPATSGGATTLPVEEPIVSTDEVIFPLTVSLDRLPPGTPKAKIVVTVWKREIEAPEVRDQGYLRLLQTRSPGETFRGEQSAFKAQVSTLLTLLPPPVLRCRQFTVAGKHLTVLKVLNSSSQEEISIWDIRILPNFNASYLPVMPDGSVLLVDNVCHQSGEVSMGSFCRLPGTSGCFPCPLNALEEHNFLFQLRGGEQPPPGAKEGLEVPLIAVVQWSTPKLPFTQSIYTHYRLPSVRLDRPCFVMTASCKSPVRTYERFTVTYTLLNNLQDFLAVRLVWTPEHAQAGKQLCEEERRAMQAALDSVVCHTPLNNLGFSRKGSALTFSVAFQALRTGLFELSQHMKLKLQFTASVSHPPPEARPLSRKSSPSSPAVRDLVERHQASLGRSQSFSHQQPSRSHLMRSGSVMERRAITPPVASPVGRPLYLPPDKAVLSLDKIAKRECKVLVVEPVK
inactive: alvocidib -0.117 | Tubastatin A -0.091 | [1] 0.021 | defactinib 0.076 | [2] 0.004 | encorafenib -0.058 | [3] -0.084 | alisertib -0.001 | [4] -0.025 | gefitinib -0.046

KIF4B (UniProt Q2VIQ3)
inactive: alvocidib -0.01 | [1] 0.024 | defactinib 0.008 | [2] -0.039 | encorafenib 0.034 | [3] 0.146 | alisertib -0.018 | [4] -0.006 | gefitinib -0.018
active: Tubastatin A -0.207

LIMK2 isoform 3 (UniProt P53671)
inactive: alvocidib -0.002 | Tubastatin A 0.02 | [1] 0.068 | defactinib -0.026 | [2] 0.102 | encorafenib 0.204 | [3] -0.189 | alisertib 0.031 | [4] 0.033 | gefitinib -0.141

KIF3C (UniProt O14782)
inactive: alvocidib 0.033 | Tubastatin A -0.018 | [1] -0.01 | defactinib 0.157 | [2] 0.058 | encorafenib 0.101 | [3] 0.024 | alisertib 0.247 | [4] 0.07 | gefitinib -0.029

KIF2A isoform 2 (UniProt O00139)
inactive: alvocidib 0.153

MED17 (UniProt Q9NVC6)
inactive: alvocidib -0.001 | Tubastatin A -0.093 | [1] 0.025 | defactinib -0.035 | [2] -0.019 | encorafenib 0.03 | [3] -0.017 | alisertib -0.012 | [4] 0.023 | gefitinib -0.015

LTN1 isoform 3 (UniProt O94822)
inactive: alvocidib 0.016 | Tubastatin A -0.259 | [1] -0.014 | defactinib -0.009 | [2] -0.063 | encorafenib 0.034 | [3] -0.072 | alisertib 0.017 | [4] 0.035 | gefitinib -0.021

MMS19 isoform 8 (UniProt Q96T76)
UniProt Q96T76, sequence (Q96T76 whole entry, looked up): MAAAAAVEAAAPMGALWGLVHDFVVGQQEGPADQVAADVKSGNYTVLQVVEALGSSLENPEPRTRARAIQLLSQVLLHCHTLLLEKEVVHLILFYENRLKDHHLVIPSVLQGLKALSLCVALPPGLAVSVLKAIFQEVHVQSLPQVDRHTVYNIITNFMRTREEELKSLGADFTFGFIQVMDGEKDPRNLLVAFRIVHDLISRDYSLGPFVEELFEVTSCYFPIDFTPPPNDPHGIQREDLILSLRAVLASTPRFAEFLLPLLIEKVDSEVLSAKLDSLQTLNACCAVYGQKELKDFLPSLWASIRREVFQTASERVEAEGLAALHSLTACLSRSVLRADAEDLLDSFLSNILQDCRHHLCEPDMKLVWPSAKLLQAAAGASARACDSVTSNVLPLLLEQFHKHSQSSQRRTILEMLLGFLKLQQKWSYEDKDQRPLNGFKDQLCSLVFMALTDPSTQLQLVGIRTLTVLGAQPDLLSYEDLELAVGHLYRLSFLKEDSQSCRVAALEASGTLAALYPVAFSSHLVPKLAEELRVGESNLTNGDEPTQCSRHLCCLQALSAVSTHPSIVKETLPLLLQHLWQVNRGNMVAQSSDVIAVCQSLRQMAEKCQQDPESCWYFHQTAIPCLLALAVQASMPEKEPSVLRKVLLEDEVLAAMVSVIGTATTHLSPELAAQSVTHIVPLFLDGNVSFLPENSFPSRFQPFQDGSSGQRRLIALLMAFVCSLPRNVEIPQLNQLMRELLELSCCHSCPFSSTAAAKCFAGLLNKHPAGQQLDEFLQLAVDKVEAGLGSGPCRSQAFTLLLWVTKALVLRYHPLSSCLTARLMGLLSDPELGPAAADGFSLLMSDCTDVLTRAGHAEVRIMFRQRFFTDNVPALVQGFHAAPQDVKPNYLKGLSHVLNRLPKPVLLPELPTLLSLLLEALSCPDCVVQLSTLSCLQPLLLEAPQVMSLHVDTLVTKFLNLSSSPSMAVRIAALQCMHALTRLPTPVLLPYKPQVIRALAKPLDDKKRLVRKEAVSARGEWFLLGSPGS
inactive: alvocidib 0.008 | Tubastatin A -0.144 | [1] 0 | defactinib -0.027 | [2] 0.007 | encorafenib 0.014 | [3] 0.128 | alisertib 0.002 | [4] 0.001 | gefitinib -0.022

LSM8 (UniProt O95777)
inactive: alvocidib -0.012 | Tubastatin A 0.018 | [1] 0.007 | defactinib 0.048 | [2] -0.028 | encorafenib 0.032 | [3] -0.076 | alisertib -0.026 | [4] 0.005 | gefitinib 0.046

L3HYPDH (UniProt Q96EM0)
inactive: alvocidib 0.023 | Tubastatin A -0.052 | [1] 0.005 | defactinib -0.012 | [2] 0.022 | encorafenib -0.017 | [3] 0.039 | alisertib -0.019 | [4] -0.005 | gefitinib -0.013

MRPL19 (UniProt P49406)
inactive: alvocidib -0.056 | Tubastatin A -0.119 | [1] -0.036 | defactinib -0.005 | [2] -0.052 | encorafenib -0.003 | [3] 0.042 | alisertib 0.037 | [4] -0.03 | gefitinib 0.043

MICU2 (UniProt Q8IYU8)
inactive: alvocidib 0.03 | Tubastatin A -0.039 | [1] 0.01 | defactinib 0.003 | [2] 0.009 | encorafenib 0.015 | [3] -0.091 | alisertib 0.039 | [4] -0.128 | gefitinib -0.054

MRPL10 isoform 2 (UniProt Q7Z7H8)
inactive: alvocidib 0.024 | Tubastatin A -0.013 | [1] -0.035 | defactinib 0.023 | [2] 0.074 | encorafenib 0.031 | [3] 0.183 | alisertib 0.028 | [4] -0.025 | gefitinib -0.019

MLXIP (UniProt Q9HAP2)
inactive: alvocidib -0.035 | Tubastatin A -0.016 | [1] -0.049 | defactinib -0.029 | [2] -0.017 | encorafenib 0.027 | [3] -0.016 | alisertib 0.002 | [4] -0.051 | gefitinib -0.047

KPNA2 (UniProt P52292)
inactive: alvocidib 0.018 | Tubastatin A -0.083 | [1] -0.012 | defactinib 0.012 | [2] -0.013 | encorafenib -0.005 | [3] 0.122 | alisertib 0.008 | [4] -0.017 | gefitinib 0.003

MPI (UniProt P34949)
inactive: alvocidib 0.051 | Tubastatin A 0.024 | [1] -0.02 | defactinib -0.007 | [2] 0.035 | encorafenib -0.01 | alisertib 0.018 | [4] 0.01 | gefitinib -0.014
active: [3] 0.477

KLC1 isoform 6 (UniProt Q07866)
UniProt Q07866, sequence (Q07866 whole entry, looked up): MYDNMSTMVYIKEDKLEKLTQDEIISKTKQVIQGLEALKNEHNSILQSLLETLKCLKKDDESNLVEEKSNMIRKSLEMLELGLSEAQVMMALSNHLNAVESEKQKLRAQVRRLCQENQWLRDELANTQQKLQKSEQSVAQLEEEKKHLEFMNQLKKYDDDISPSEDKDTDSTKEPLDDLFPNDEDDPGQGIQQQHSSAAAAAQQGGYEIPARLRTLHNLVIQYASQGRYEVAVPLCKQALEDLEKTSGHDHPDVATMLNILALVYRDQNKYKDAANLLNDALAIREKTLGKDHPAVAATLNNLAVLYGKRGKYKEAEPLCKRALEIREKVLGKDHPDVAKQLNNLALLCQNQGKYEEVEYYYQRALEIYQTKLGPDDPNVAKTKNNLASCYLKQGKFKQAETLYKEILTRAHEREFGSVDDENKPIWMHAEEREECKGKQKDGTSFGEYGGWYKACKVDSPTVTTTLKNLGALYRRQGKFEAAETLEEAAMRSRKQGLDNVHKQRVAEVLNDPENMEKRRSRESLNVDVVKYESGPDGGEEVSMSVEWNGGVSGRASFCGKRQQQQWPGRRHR
inactive: alvocidib -0.015 | Tubastatin A -0.038 | [1] 0.02 | defactinib -0.003 | [2] -0.018 | encorafenib 0.002 | [3] 0.002 | alisertib 0.002 | [4] 0.014 | gefitinib -0.009

LPCAT1 (UniProt Q8NF37)
inactive: alvocidib -0.117 | Tubastatin A 0.117 | [1] 0.067 | defactinib 0.045 | [2] 0.097 | encorafenib 0.037 | [3] -0.063 | alisertib 0.07 | [4] -0.01 | gefitinib -0.009

MBTPS1 (UniProt Q14703)
inactive: alvocidib 0.096 | Tubastatin A -0.058 | [1] 0.013 | defactinib -0.002 | [2] 0.029 | encorafenib 0.048 | [3] -0.036

LZTS1 (UniProt Q9Y250)
inactive: alvocidib 0.054 | Tubastatin A 0.326 | [1] -0.037 | defactinib -0.101 | [2] 0.709 | encorafenib -0.071 | [3] 0.001 | alisertib -0.022 | [4] 0.129 | gefitinib -0.08

MCCC1 (UniProt Q96RQ3)
inactive: alvocidib 0.063 | Tubastatin A -0.036 | [1] 0.003 | defactinib -0.002 | [2] -0.025 | encorafenib 0.012 | [3] -0.057 | alisertib 0 | [4] 0.001 | gefitinib 0.017

MAP1S (UniProt Q66K74)
inactive: alvocidib 0.027 | Tubastatin A -0.072 | [1] -0.01 | defactinib 0.018 | [2] -0.015 | encorafenib 0.008 | [3] 0.06 | alisertib 0.006 | [4] -0.008 | gefitinib -0.021

LYSMD3 (UniProt Q7Z3D4)
UniProt Q7Z3D4, sequence (Q7Z3D4 whole entry, looked up): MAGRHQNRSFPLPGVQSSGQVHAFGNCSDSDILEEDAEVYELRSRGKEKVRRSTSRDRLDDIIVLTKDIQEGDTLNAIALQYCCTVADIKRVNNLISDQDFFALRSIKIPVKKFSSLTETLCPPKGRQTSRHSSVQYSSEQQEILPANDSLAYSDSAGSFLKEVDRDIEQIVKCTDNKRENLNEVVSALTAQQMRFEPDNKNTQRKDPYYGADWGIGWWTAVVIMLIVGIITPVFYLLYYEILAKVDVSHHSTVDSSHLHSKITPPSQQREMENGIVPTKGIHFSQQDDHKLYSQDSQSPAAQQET
inactive: alvocidib -0.001 | Tubastatin A 0.127 | [1] -0.045 | defactinib -0.062 | [2] 0.092 | encorafenib 0.031 | [3] -0.124 | alisertib 0.001 | [4] 0.112 | gefitinib 0.254

MDM2 isoform 11 (UniProt Q00987)
inactive: alvocidib -0.127 | Tubastatin A 0.15 | [1] 0.041 | defactinib 0.158

LRPPRC (UniProt P42704)
inactive: alvocidib 0.076 | Tubastatin A -0.091 | [1] 0.011 | defactinib 0.037 | [2] -0.041 | encorafenib 0.005 | [3] 0.079 | alisertib 0.029 | [4] -0.006 | gefitinib -0.005

MLH1 (UniProt P40692)
inactive: alvocidib 0.011 | Tubastatin A -0.167 | [1] -0.039 | defactinib 0.004 | [2] -0.013 | encorafenib 0.044 | [3] 0.129 | alisertib -0.01 | [4] 0.048 | gefitinib -0.053

MED13L (UniProt Q71F56)
UniProt Q71F56, sequence (Q71F56 whole entry, looked up): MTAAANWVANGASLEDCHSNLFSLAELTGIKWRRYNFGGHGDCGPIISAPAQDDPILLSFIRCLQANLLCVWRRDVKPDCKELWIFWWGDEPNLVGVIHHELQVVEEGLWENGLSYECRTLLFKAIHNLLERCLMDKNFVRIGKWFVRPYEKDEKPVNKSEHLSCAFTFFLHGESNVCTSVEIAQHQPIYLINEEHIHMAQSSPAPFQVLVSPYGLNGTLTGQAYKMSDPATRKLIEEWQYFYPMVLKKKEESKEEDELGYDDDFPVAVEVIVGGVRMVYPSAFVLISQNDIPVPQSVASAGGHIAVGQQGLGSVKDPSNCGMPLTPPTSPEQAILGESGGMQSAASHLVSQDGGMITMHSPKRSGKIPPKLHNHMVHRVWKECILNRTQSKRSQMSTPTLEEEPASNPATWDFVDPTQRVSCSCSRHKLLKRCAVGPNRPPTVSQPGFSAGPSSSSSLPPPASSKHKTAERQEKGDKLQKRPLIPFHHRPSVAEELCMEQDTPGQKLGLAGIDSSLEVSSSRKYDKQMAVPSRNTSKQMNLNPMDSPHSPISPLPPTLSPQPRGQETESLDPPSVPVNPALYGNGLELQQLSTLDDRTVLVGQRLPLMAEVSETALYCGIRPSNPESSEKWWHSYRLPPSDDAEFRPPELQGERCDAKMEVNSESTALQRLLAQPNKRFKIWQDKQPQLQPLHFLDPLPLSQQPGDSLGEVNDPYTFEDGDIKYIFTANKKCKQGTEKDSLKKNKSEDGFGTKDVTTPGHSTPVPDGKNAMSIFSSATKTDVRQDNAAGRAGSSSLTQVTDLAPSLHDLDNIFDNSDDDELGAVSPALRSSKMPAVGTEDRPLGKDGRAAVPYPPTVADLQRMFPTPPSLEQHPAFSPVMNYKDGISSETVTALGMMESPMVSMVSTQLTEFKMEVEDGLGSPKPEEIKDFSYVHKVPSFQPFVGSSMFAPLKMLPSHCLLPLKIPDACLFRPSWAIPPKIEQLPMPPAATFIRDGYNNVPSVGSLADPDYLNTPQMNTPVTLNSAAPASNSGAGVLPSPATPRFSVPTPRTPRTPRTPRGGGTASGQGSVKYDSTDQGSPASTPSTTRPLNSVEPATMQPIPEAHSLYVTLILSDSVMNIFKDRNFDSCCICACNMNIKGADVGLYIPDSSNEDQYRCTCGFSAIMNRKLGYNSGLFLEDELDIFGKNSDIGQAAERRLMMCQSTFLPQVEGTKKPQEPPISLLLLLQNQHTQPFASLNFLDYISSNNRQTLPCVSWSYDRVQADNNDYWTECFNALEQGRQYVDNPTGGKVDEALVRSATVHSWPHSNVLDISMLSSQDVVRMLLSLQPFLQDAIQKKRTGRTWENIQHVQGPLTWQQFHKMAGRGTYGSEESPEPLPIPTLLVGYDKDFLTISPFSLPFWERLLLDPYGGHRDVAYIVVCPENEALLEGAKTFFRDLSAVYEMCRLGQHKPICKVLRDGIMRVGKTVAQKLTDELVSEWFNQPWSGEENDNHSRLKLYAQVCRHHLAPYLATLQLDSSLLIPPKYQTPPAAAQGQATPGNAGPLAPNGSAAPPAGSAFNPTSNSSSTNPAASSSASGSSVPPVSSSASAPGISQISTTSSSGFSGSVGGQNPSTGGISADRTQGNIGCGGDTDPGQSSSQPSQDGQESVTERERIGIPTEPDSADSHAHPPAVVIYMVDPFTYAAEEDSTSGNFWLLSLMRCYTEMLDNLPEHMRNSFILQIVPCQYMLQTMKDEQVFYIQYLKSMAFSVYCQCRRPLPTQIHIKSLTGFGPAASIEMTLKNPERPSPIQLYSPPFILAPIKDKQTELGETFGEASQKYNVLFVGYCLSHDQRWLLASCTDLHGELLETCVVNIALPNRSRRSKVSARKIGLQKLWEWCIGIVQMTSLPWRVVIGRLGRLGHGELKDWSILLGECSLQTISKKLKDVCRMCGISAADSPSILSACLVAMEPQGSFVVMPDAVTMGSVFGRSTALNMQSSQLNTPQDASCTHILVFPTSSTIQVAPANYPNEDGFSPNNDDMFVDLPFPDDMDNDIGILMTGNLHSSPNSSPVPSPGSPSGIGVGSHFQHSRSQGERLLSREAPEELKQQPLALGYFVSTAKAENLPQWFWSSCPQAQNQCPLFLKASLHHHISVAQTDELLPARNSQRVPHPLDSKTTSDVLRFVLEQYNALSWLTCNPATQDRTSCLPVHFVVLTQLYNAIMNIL
inactive: alvocidib 0.042 | Tubastatin A -0.069 | [1] 0.016 | defactinib -0.011 | [2] -0.004 | encorafenib 0.02 | [3] 0.021 | alisertib -0.084 | [4] -0.005 | gefitinib 0.01

KIF2C (UniProt Q99661)
inactive: alvocidib 0.011 | Tubastatin A -0.18 | [1] -0.006 | defactinib 0.018 | [2] 0.002 | encorafenib 0.004 | [3] 0.096 | alisertib -0.006 | [4] 0.001 | gefitinib -0.014

KNSTRN (UniProt Q9Y448)
UniProt Q9Y448, sequence (Q9Y448 whole entry, looked up): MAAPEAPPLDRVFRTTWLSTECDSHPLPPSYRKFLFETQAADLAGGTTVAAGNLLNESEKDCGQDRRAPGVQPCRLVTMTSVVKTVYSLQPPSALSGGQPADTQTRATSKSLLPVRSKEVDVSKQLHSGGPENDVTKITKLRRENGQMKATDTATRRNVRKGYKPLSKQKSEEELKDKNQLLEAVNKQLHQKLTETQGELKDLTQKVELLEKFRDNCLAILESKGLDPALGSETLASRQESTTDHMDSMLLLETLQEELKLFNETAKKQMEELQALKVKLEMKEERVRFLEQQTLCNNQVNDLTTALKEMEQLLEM
active: [3] -0.264
inactive: alvocidib 0.001 | Tubastatin A -0.062 | [1] 0.038 | defactinib -0.029 | [2] 0.053 | encorafenib 0.074 | alisertib 0.043 | [4] -0.016 | gefitinib -0.022
